# Test results: PubChem BioAssay (NCATS)
# Records with an inconclusive call do not appear. A call without a number means that no potency is given here. A number with no mark means an inactive call. Calls of active or inactive are those of the source. Calls follow the shape of the dose curve; as a rule, active = well fitted curve in the direction sought with a large enough effect; inconclusive = small, poorly fitted or top-dose-only effect, or another doubt; inactive = no such curve, though single readings can be large; an effect the other way counts as inactive or inconclusive. Where a SMILES comes first, the peptide text is derived from it.
# Columns and labels:
# Furin (Homo sapiens) = Furin (Homo sapiens) (UniProt P09958); assay: Furin counterscreen qHTS for Zika virus inhibitors (AID 1347149); conditions: furin enzymatic counterscreen, fluorogenic substrate; series mostly up to 114 µM;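 also: purified recombinant full-length human furin enzyme at 5 nM; fluorescence gain from furin cutting a BOC-RVRR-AMC peptide substrate over 15 min; top concentration of the series differs between compounds; nearly all actives have a fitted effect of over 70% in size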
# Chain of Furin (Homo sapiens) (P09958 whole entry, looked up): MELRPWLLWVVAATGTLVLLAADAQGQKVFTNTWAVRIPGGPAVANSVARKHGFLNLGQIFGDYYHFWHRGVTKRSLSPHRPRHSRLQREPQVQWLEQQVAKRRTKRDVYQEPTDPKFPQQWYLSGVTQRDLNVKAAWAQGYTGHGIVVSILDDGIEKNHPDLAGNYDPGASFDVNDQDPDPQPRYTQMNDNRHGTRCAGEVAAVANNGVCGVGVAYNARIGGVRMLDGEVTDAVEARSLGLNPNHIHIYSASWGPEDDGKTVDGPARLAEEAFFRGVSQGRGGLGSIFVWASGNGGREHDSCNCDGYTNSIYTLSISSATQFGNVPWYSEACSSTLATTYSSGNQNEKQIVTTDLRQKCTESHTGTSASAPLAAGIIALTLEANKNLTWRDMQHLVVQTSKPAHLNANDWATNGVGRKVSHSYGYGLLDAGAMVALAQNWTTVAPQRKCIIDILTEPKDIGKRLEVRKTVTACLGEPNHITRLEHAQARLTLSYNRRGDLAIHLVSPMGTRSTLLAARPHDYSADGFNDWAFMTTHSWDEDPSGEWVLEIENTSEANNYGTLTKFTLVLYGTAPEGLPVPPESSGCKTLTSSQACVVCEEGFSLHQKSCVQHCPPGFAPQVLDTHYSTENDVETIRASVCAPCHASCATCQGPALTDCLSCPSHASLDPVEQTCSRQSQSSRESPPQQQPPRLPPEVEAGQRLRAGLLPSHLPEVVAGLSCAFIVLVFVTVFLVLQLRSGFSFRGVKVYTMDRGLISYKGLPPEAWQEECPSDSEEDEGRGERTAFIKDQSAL
# Method in brief: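 Counterscreen measures cleavage of 2 microM BOC-RVRR-AMC, below its ~15 microM Km, by 5 nM full-length human furin at pH 7.0 after a 15-min compound preincubation. Inhibition derives from the 15-min fluorescence increase at 37C.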
# [1] = Confirmatory screen GU Rhodamine qHTS for Zika virus inhibitors qHTS (AID 1347157); conditions: purified enzyme assay, Rhodamine110 substrate fluorescence, 15 min; series mostly up to 22 µM; also: potency is read from the fitted curve at half-maximal effect; nearly all actives have a fitted effect of over 70% in size
# Text: Avindra Nath, Ph.D., National Institute of Neurological Disorders and Stroke (NINDS), Bethesda, MD
# Radhakrishnan Padmanabhan, Ph.D., Georgetown University (GU), Washington D.C.
# Zika Virus causes congenital defects, including microcephaly and is associated with Guillain-Barre syndrome, eningoencephalitis and myelitis in infected adult. […] Using a target-based approach, we hope to establish a screening paradigm to uncover novel, cell-active NS2B-NS3 protease (Zika Virus) specific inhibitors from NCATS' collection of small molecules using qHTS.
# Four assay panel was created to identify potential Zika Virus inhibitors. Namely, (1) GU unlinked NS2B-NS3 AMC tagged protease qHTS, (2) GU unlinked NS2B-NS3 Rhodamine tagged protease qHTS, (3) NINDS linked NS2B-NS3 AMC tagged protease qHTS, (4) NINDS linked NS2B-NS3 Rhodamine tagged protease qHTS. Active compounds were re-acquired and re-screened to confirm inhibition. Inhibitors were further screened against various confirmatory and counterscreens in dose response format.
# Early Translation Branch (ETB)
# National Center for Advancing Translational Sciences (NCATS), Rockville, MD
# National Institute of Health (NIH), Bethesda, Maryland
# Padmanabhan lab provided the NS2B hydrophilic domain and NS3 protease domain in a noncovalent complex used for the unlinked assay. Control compound aprotinin is obtained from Thermo Scientific (#78432; Waltham, Massachusetts). […]
# Briefly, 3 microL of enzyme (25 nM final concentration), in assay buffer (10 mM Tris-HCl pH 8.0 with 0.01% Tween 20) were dispensed into a 1,536-well solid-bottom black plate (Greiner Bio One, Monroe, NC). […] Plates were then immediately read on a ViewLux High-throughput CCD imager (PerkinElmer, Waltham, MA) equipped with FITC fluorescence optics (480(20) nm excitation, 540(25) nm emission), then incubated (room temperature, protected from light) for 15 minutes (~15% conversion). The change in fluorescence intensity over the 15-minute reaction period was normalized against no-inhibitor and no-enzyme controls and the resulting percent inhibition data were fitted to a 4-parameter Hill equation. […]
# [2] = tested on: Zika virus NS2B-NS3 protease (unlinked complex); assay: Primary screen GU Rhodamine qHTS for Zika virus inhibitors: Unlinked NS2B-NS3 protease assay (AID 1347159); conditions: Recombinant ZIKV NS2B-NS3 protease, Rhodamine110 substrate fluorescence; series mostly up to 107 µM; also: nearly all actives have a fitted effect of over 60% in size; also: potency is read from the fitted curve at half-maximal effect
# Method in brief: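 Percent inhibition came from the 15-min rise in Rhodamine110 fluorescence (1.5 microM substrate, ~15% conversion), normalized to no-inhibitor and no-enzyme wells and Hill-fitted. Unlinked protease, 25 nM, pH 8.0 Tris buffer; compounds up to 114 microM, 15-min preincubation.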
# [3] = Confirmatory screen NINDS Rhodamine qHTS for Zika virus inhibitors (AID 1347161); conditions: purified enzyme assay, Rhodamine110 substrate fluorescence, 15 min; series mostly up to 22.2 µM; also: potency is read from the fitted curve at half-maximal effect; nearly all actives have a fitted effect of over 60% in size
# Method in brief: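 qHTS dose-response: 25 nM linked protease, pH 8.0 Tris/Tween buffer, cpd titration, 15 min RT preinc, 1.5 microM Rhod110 peptide, 15 min reaction (~15% conversion), Ex480/Em540; 4-parameter Hill fit.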
# [4] = tested on: Zika virus NS2B-NS3 protease (unlinked); assay: Optimization of GU AMC qHTS for Zika virus inhibitors: Unlinked NS2B-NS3 protease assay (AID 1347151); conditions: recombinant ZIKV NS2B-NS3 protease, fluorogenic AMC substrate; series mostly up to 52.5 µM; also: potency is read from the fitted curve at half-maximal effect; nearly all actives have a fitted effect of over 80% in size
# Method in brief: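 Percent inhibition is derived from the 15-min change in AMC fluorescence, normalized against no-inhibitor and no-enzyme controls, then fitted to a 4-parameter Hill curve. Aprotinin was the intraplate control.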
# [5] = tested on: Zika virus NS2B-NS3 protease; assay: Primary screen GU AMC qHTS for Zika virus inhibitors (AID 1347154); conditions: Zika NS2B-NS3 unlinked protease, AMC fluorogenic substrate; series mostly up to 54.1 µM; also: nearly all actives have a fitted effect of over 70% in size; also: potency is read from the fitted curve at half-maximal effect
# Method in brief: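 Unlinked Zika NS2B hydrophilic domain/NS3 protease domain noncovalent complex (25 nM final) in 10 mM Tris-HCl pH 8.0, 0.01% Tween 20, with AMC peptide substrate. Fluorescence (ex 340, em 450 nm) change over 15 min, room temperature; percent inhibition fitted to 4-parameter Hill equation.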
# [6] = tested on: Zika virus NS2B-NS3 protease (linked construct); assay: Primary screen NINDS Rhodamine qHTS for Zika virus inhibitors (AID 1347160); conditions: purified NS2B-NS3 protease, Rhodamine110 substrate fluorescence; series mostly up to 57.1 µM; also: nearly all actives have a fitted effect of over 55% in size
# Method in brief: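 Rhodamine110-peptide cleavage (1.5 µM substrate) by 25 nM linked NS2B-NS3 enzyme at pH 8.0 (Tris, Tween 20), after 15 min RT preincubation with compounds; 15-min fluorescence change normalized to controls and Hill-fitted.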
smiles,measurement,setting,value
O=C1NC(=O)/C(=C/c2ccc3c(c2)OC(F)(F)O3)S1,Potency,Furin (Homo sapiens),inactive
same,Potency,[1],12.4 µM (active)
same,Potency,[2],12.6 µM (active)
same,Potency,[3],7.84 µM (active)
COc1c(C)c2c(c(O)c1C/C=C(\C)CCC(=O)OCCN1CCOCC1)C(=O)OC2,Potency,[4],21.5 µM (active)
OCCc1ccccc1,Potency,[5],inactive
CC(=O)N[C@@H](CO)C(=O)N[C@@H](CC(=O)O)C(=O)N[C@@H](CCCCN)C(=O)N1CCC[C@H]1C(=O)O (Ac-SDKP-OH),Potency,[5],inactive
Cc1ccc(Cl)c(OCC(O)CNC(C)(C)C)c1 (stereo not given),Potency,[5],inactive
CC[C@@]1(O)C(=O)OCc2c1cc1n(c2=O)Cc2c-1nc1ccccc1c2/C=N/OC(C)(C)C,Potency,[5],14.4 µM (active)
CN1C(=O)CC(C)(c2ccccc2)C1=O (stereo not given),Potency,[5],inactive
CCC(=O)O[C@]1(C(=O)COC)[C@@H](C)C[C@H]2[C@@H]3CCC4=CC(=O)C=C[C@]4(C)C3(F)[C@@H](O)C[C@@]21C (stereo not given in full),Potency,[5],inactive
CCCC(CCC)(C(=O)OCC)C(=O)OCC,Potency,[5],inactive
O=c1[nH]sc2cc(Cl)ccc12,Potency,[5],inactive
CO[C@@]1(NC(=O)CSC[C@@H](N)C(=O)O)C(=O)N2C(C(=O)O)=C(CSc3nnnn3C)CS[C@@H]21,Potency,[5],inactive
CC(C)NCCCC1(C(N)=O)c2ccccc2-c2ccccc21,Potency,[5],inactive
CCC[C@H](N[C@@H](C)C(=O)N1[C@H](C(=O)O)C[C@@H]2CCCC[C@@H]21)C(=O)OCC,Potency,[5],inactive
CCCCCC(=O)O[C@]1(C(C)=O)CC[C@H]2[C@@H]3CCC4=CC(=O)CC[C@]4(C)[C@H]3CC[C@@]21C,Potency,[5],inactive
O=C(O)c1ccc(OCCN2CCCCC2)cc1,Potency,[5],inactive
Oc1cccc2[nH]ccc12,Potency,[5],inactive
NS(=O)(=O)c1ccc(N2CCCCS2(=O)=O)cc1,Potency,[5],inactive
CN1C(CSCC(F)(F)F)Nc2cc(Cl)c(S(N)(=O)=O)cc2S1(=O)=O (stereo not given),Potency,[5],inactive
COC(=O)c1ccc(NC(C)=O)cc1OC,Potency,[5],inactive
C[C@H]1C[C@H]2[C@@H]3CCC4=CC(=O)C=C[C@]4(C)[C@H]3C(=O)C[C@]2(C)[C@@]1(O)C(=O)CO,Potency,[5],inactive
CN1CCCN=C1/C=C/c1cccs1,Potency,[5],inactive
C[C@@H](C1=C(CCN(C)C)Cc2ccccc21)c1ccccn1,Potency,[5],inactive
Cc1ccc(CCn2c3c(c4cc(Cl)ccc42)CN(C)CC3)cn1,Potency,[5],inactive
Cc1ncc([N+](=O)[O-])n1C,Potency,[5],inactive
C/C(=N/NC(=O)c1ccncc1)C(=O)O,Potency,[5],inactive
NCC[C@H](O)C(=O)N[C@@H]1C[C@H](N)[C@@H](O[C@H]2O[C@H](CN)[C@@H](O)[C@H](O)[C@@H]2O)[C@H](O)[C@@H]1O[C@H]1O[C@H](CO)[C@@H](O)[C@H](N)[C@@H]1O,"activity change, negative = inhibition",[5],-0.909% [at 0.59 µM]
CN1CC(=O)N2[C@H](c3ccc4c(c3)OCO4)c3[nH]c4ccccc4c3C[C@@H]2C1=O,Potency,[5],inactive
Cc1nc2n(c(=O)c1CCN1CCC(C(=O)c3ccc(F)cc3)CC1)CCS2,Potency,[5],inactive
Nc1c(I)cc(I)c(C(=O)N(CCC(=O)O)c2ccccc2)c1I,Potency,[5],inactive
CN(C)CCN1CCN(c2cccc(Cl)c2)C1=O,Potency,[5],inactive
CCc1cc(S(=O)(=O)O)c2cc(C(C)C)cccc1-2,Potency,[5],inactive
CCN1CCCC1CN (stereo not given),Potency,[5],inactive
Cc1c(N)cccc1C(F)(F)F,Potency,[5],inactive
CN(C(=O)C(Cl)Cl)c1ccc(OC(=O)c2ccco2)cc1,Potency,[5],inactive
CCN(CC)CC(=O)Nc1c(C)cccc1C(=O)OC,Potency,[5],inactive
C[C@]12CCC(=O)C=C1CC[C@@H]1[C@@H]2[C@@H](O)C[C@@]2(C)[C@H]1CC[C@]2(O)C(=O)COC(=O)CCC(=O)O,Potency,[5],inactive
Clc1ccc2c(c1)Nc1ccccc1S2,Potency,[5],inactive
COc1cc(/C=C/C(N)=O)cc(OC)c1OC,Potency,[5],inactive
CCOC(=O)c1ccc(O)c(O)c1,Potency,[5],inactive
Oc1ccccc1-c1nnco1,Potency,[5],inactive
CCN(CC)CCOc1ccc(/C(=C(\Cl)c2ccccc2)c2ccccc2)cc1,Potency,[5],inactive
same,Potency,[2],inactive
same,outcome,[6],inactive
Cc1cccc(N(C)C(=S)Oc2ccc3c(c2)CCC3)c1,Potency,[5],inactive
same,Potency,[2],inactive
same,outcome,[6],inactive
O=C(CCCCCCCCC#CI)Oc1ccccc1,Potency,[5],inactive
same,Potency,[2],inactive
same,outcome,[6],inactive
O=C(NN1CCCC1)NS(=O)(=O)c1ccc(Cl)cc1,Potency,[5],inactive
same,outcome,[6],inactive
CN(C)C(=O)CNC(=O)Cc1ccccc1,Potency,[5],inactive
same,Potency,[2],inactive
same,outcome,[6],inactive
CC1CN(c2cc3c(cc2F)c(=O)c(C(=O)O)cn3-c2ccc(F)cc2F)CCN1 (stereo not given),Potency,[2],inactive
COC(=O)C1=C(C)NC(COC(N)=O)=C(C(=O)OC(C)C)C1c1cccc(Cl)c1Cl (stereo not given),Potency,[2],inactive
same,outcome,[6],inactive
Nc1c(NC/C=C\COc2cc(CN3CCCCC3)ccn2)c(=O)c1=O,Potency,[5],inactive
same,Potency,[2],inactive
same,outcome,[6],inactive
OC1(c2ccc(Cl)c(C(F)(F)F)c2)CCN(CCCC(c2ccc(F)cc2)c2ccc(F)cc2)CC1,Potency,[2],inactive
same,outcome,[6],inactive
CO/N=C(/C(=O)N[C@@H]1C(=O)N2C(C(=O)O)=C(Cn3nnc(C)n3)CS[C@H]12)c1csc(N)n1,Potency,[5],inactive
same,Potency,[2],inactive
same,outcome,[6],inactive
O=C(CCC1CCN(Cc2ccccc2)CC1)c1ccc2c(c1)NCCCC2,Potency,[2],inactive
same,outcome,[6],inactive
CO[C@]1(NC(=O)CSC(F)F)C(=O)N2C(C(=O)O)=C(CSc3nnnn3CCO)CO[C@H]21,Potency,[5],inactive
same,Potency,[2],inactive
same,outcome,[6],inactive
CCCCNc1ccc(C(=O)OCCN(CC)CC)cc1,Potency,[2],inactive
same,outcome,[6],inactive
CC1CC(=O)NN=C1c1ccc(NCC(C)(C)NCC(O)COc2cc(Cl)ccc2C#N)cc1 (stereo not given),Potency,[5],inactive
same,outcome,[6],inactive
O=C(O)CNC(=O)CNC(=O)CNC(=O)CSC(=O)c1ccccc1,Potency,[5],inactive
same,Potency,[2],inactive
same,outcome,[6],inactive
